Activity calls are given as the source filed them. How the source made its calls: active means hit-call score of the fitted dose curve at least 0.9, where 1 is the maximum; inactive means score below 0.9.
Legend:
[1] = read-out: Fatty acid synthase (Homo sapiens) (UniProt P49327); experiment: LTEA_HepaRG_FASN: Life Technologies and Expression Analysis (LTEA) Assay for Fatty Acid Synthase (FASN) using HepaRG (AID 2283448); conditions: mRNA level, 48 h; actives raise or lower the signal
Method in brief: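 Differentiated HepaRG cells in serum-free induction medium exposed 48 h in duplicate to eight half-log concentrations, top 100 uM, 0.5% DMSO. FASN mRNA by qRT-PCR normalised to ACTB, GAPDH, POLR2A; bidirectional fit versus DMSO.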

[2] = read-out: Cyclin D2 (CCND2), CCND2 (gene 894); experiment: LTEA_HepaRG_CCND2: Life Technologies and Expression Analysis (LTEA) Assay for Cyclin D2 (CCND2) using HepaRG (AID 2283449); conditions: mRNA level, 48 h; actives raise or lower the signal;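 further: CCND2 transcript measured by TaqMan qRT-PCR and normalised to three housekeeping genes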
Method in brief: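 Chemicals in 0.5% DMSO, eight half-log concentrations from 100 uM top, were applied in duplicate for 48 h to human HepaRG cells in serum-free induction medium. CCND2 mRNA by TaqMan qRT-PCR, normalised to ACTB/GAPDH/POLR2A; bidirectional fit versus DMSO.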

[3] = read-out: Cyclin Dependent Kinase Inhibitor 1A (CDKN1A), CDKN1A (gene 1026); experiment: LTEA_HepaRG_CDKN1A: Life Technologies and Expression Analysis (LTEA) Assay for Cyclin Dependent Kinase Inhibitor 1A (CDKN1A) using HepaRG (AID 2283450); conditions: mRNA level, 48 h; actives raise or lower the signal
Method in brief: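 Gain or loss of CDKN1A transcript is scored by bidirectional fitting against 0.5% DMSO vehicle. Human HepaRG cultures receive chemicals for 48 h across an 8-point series peaking at 100 uM; expression comes from qRT-PCR.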

[4] = read-out: Cyclin D1 (CCND1), CCND1 (gene 595); experiment: LTEA_HepaRG_CCND1: Life Technologies and Expression Analysis (LTEA) Assay for Cyclin D1 (CCND1) using HepaRG (AID 2283451); conditions: mRNA level, 48 h; actives raise or lower the signal;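 on AC50: TaqMan qRT-PCR transcript level normalised to ACTB GAPDH and POLR2A housekeeping genes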
Method in brief: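 Expression change is measured by qRT-PCR in HepaRG cells after 48 h treatment across eight concentrations topping at 100 uM, with duplicate wells and DMSO (0.5%) serving as baseline for bidirectional fitting.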

[5] = read-out: catalase (CAT), CAT (gene 847); experiment: LTEA_HepaRG_CAT: Life Technologies and Expression Analysis (LTEA) Assay for catalase (CAT) using HepaRG (AID 2283452); conditions: mRNA level, 48 h; actives raise or lower the signal;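 on AC50: TaqMan qRT-PCR signal normalized to ACTB GAPDH and POLR2A housekeeping genes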
Method in brief: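 HepaRG cells in serum-free induction medium, 0.5% DMSO vehicle, exposed 48 h in duplicate over 8 half-log concentrations from 100 uM. CAT mRNA measured by qRT-PCR, normalized to ACTB, GAPDH, POLR2A; bidirectional fit versus DMSO.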

[6] = read-out: flavin-containing dimethylaniline monooxygenases 3 (FMO3), FMO3 (gene 2328); experiment: LTEA_HepaRG_FMO3: Life Technologies and Expression Analysis (LTEA) Assay for flavin-containing dimethylaniline monooxygenases 3 (FMO3) using HepaRG (AID 2283453); conditions: mRNA level, 48 h; actives raise or lower the signal
Method in brief: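 Differentiated HepaRG cells in serum-free induction medium, exposed 48 h in duplicate to 8 half-log concentrations up to 100 uM in 0.5% DMSO. FMO3 mRNA by qRT-PCR, normalized to ACTB, GAPDH, POLR2A; bidirectional fit vs DMSO.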

[7] = read-out: Cytochrome P450 (CYP1A1), CYP1A1 (gene 1543); experiment: LTEA_HepaRG_CYP1A1: Life Technologies and Expression Analysis (LTEA) Assay for Cytochrome P450 (CYP1A1) using HepaRG (AID 2283454); conditions: mRNA level, 48 h; actives raise or lower the signal
Method in brief: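 Using HepaRG cultures with 0.5% DMSO as vehicle, eight-concentration exposures (max 100 uM) lasted 48 h. Transcript levels were measured by TaqMan qRT-PCR and normalized to ACTB, GAPDH and POLR2A.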

[8] = read-out: CFLAR gene, CFLAR (gene 8837); experiment: LTEA_HepaRG_CFLAR: Life Technologies and Expression Analysis (LTEA) Assay for CFLAR gene using HepaRG (AID 2283455); conditions: mRNA level, 48 h; actives raise or lower the signal
Method in brief: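 Differentiated HepaRG cells in serum-free induction medium were exposed 48 h in duplicate to eight half-log concentrations up to 100 uM in 0.5% DMSO; mRNA measured by TaqMan qRT-PCR, normalized to ACTB, GAPDH, POLR2A; bidirectional fitting versus DMSO.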

[9] = read-out: Forkhead box O1 (FOXO1), FOXO1 (gene 2308); experiment: LTEA_HepaRG_FOXO1: Life Technologies and Expression Analysis (LTEA) Assay for Forkhead box O1 (FOXO1) using HepaRG (AID 2283456); conditions: mRNA level, 48 h; actives raise or lower the signal
Method in brief: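 Differentiated HepaRG cells, in serum-free induction medium with 0.5% DMSO, exposed 48 h in duplicate to 8-point half-log series from 100 uM. FOXO1 mRNA measured by TaqMan qRT-PCR, normalized to ACTB, GAPDH, POLR2A; bidirectional fit versus DMSO.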

[10] = read-out: growth arrest and DNA damage 45 (GADD45A), GADD45A (gene 1647); experiment: LTEA_HepaRG_GADD45A: Life Technologies and Expression Analysis (LTEA) Assay for growth arrest and DNA damage 45 (GADD45A) using HepaRG (AID 2283458); conditions: mRNA level, 48 h; actives raise or lower the signal
Method in brief: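 Differentiated HepaRG cells exposed 48 h in serum-free induction medium to 8 concentrations, top 100 uM in half-log steps, 0.5% DMSO. GADD45A mRNA quantified by qRT-PCR, normalized to ACTB, GAPDH and POLR2A; bidirectional fit versus DMSO.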

[11] = read-out: ABC Transporter (ABCB1), ABCB1 (gene 5243); experiment: LTEA_HepaRG_ABCB1: Life Technologies and Expression Analysis (LTEA) Assay for ABC Transporter (ABCB1) using HepaRG (AID 2283460); conditions: mRNA level, 48 h; actives raise or lower the signal
Method in brief: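 HepaRG cells exposed in duplicate for 48 h in serum-free induction medium to eight half-log concentrations up to 100 uM in 0.5% DMSO. ABCB1 mRNA quantified by qRT-PCR, normalised to ACTB, GAPDH and POLR2A; fitted bidirectionally versus DMSO.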

[12] = read-out: growth arrest and DNA damage 45 (GADD45B), GADD45B (gene 4616); experiment: LTEA_HepaRG_GADD45B: Life Technologies and Expression Analysis (LTEA) Assay for growth arrest and DNA damage 45 (GADD45B) using HepaRG (AID 2283461); conditions: mRNA level, 48 h; actives raise or lower the signal
Method in brief: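 Human HepaRG monolayers receive chemicals for 48 h at eight half-log concentrations, highest 100 uM, in 0.5% DMSO. Expression is measured by TaqMan qRT-PCR and normalized to ACTB, GAPDH and POLR2A.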

[13] = read-out: ABC Transporter (ABCC3), ABCC3 (gene 8714); experiment: LTEA_HepaRG_ABCC3: Life Technologies and Expression Analysis (LTEA) Assay for ABC Transporter (ABCC3) using HepaRG (AID 2283462); conditions: mRNA level, 48 h; actives raise or lower the signal
Method in brief: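 Transcriptional change of ABCC3 in HepaRG after 48 h treatment, determined by qRT-PCR normalized to endogenous controls. Concentrations spanned eight half-log steps to 100 uM in 0.5% DMSO.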

[14] = read-out: ABC Transporter (ABCB11), ABCB11 (gene 8647); experiment: LTEA_HepaRG_ABCB11: Life Technologies and Expression Analysis (LTEA) Assay for ABC Transporter (ABCB11) using HepaRG (AID 2283463); conditions: mRNA level, 48 h; actives raise or lower the signal
Method in brief: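 Differentiated human HepaRG cells in serum-free induction medium, dosed in duplicate for 48 h. Eight-point half-log series from 100 uM in 0.5% DMSO; ABCB11 mRNA by qRT-PCR, normalized to ACTB, GAPDH, POLR2A, fitted bidirectionally versus DMSO.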

[15] = read-out: ABC Transporter (ABCC2), ABCC2 (gene 1244); experiment: LTEA_HepaRG_ABCC2: Life Technologies and Expression Analysis (LTEA) Assay for ABC Transporter (ABCC2) using HepaRG (AID 2283464); conditions: mRNA level, 48 h; actives raise or lower the signal
Method in brief: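 After plating and 48 h culture, HepaRG medium is replaced with serum-free induction medium and chemicals are added (8 concentrations, max 100 uM, 0.5% DMSO) for 48 h. Total RNA then undergoes qRT-PCR for ABCC2 with housekeeping normalization.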

[16] = read-out: Broad substrate specificity ATP-binding cassette transporter ABCG2 (Homo sapiens) (UniProt Q9UNQ0); experiment: LTEA_HepaRG_ABCG2: Life Technologies and Expression Analysis (LTEA) Assay for ABC Transporter (ABCG2) using HepaRG (AID 2283465); conditions: mRNA level, 48 h; actives raise or lower the signal
Method in brief: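 Differentiated HepaRG cells were exposed for 48 h in serum-free induction medium to 8 half-log concentrations, top 100 uM, in 0.5% DMSO. ABCG2 mRNA was measured by qRT-PCR, normalized to ACTB, GAPDH and POLR2A, with bidirectional fitting versus DMSO.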

[17] = read-out: ATP-citrate lyase (ACLY), ACLY (gene 47); experiment: LTEA_HepaRG_ACLY: Life Technologies and Expression Analysis (LTEA) Assay for ATP-citrate lyase (ACLY) using HepaRG (AID 2283466); conditions: mRNA level, 48 h; actives raise or lower the signal
Method in brief: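 Differentiated HepaRG cells exposed 48 h in serum-free induction medium to eight half-log concentrations up to 100 uM in 0.5% DMSO, duplicates. Transcript measured by Fluidigm TaqMan qRT-PCR, normalized to ACTB, GAPDH, POLR2A; bidirectional fit versus DMSO.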

[18] = read-out: Peroxisomal acyl-coenzyme A oxidase 1 (ACOX1) gene, ACOX1 (gene 51); experiment: LTEA_HepaRG_ACOX1: Life Technologies and Expression Analysis (LTEA) Assay for Peroxisomal acyl-coenzyme A oxidase 1 (ACOX1) gene using HepaRG (AID 2283467); conditions: mRNA level, 48 h; actives raise or lower the signal
Method in brief: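 HepaRG cells, plated 48 h then switched to serum-free induction medium, were exposed in duplicate for 48 h to 8-point half-log concentrations up to 100 uM in 0.5% DMSO. ACOX1 mRNA was measured by qRT-PCR, normalized to ACTB/GAPDH/POLR2A, and fitted bidirectionally versus DMSO.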

[19] = CEETOX_H295R_TESTO: CeeTox H295R High-throughput Steroidogenesis Assay for Testosterone (TESTO) (AID 2283457); conditions: actives raise or lower the signal
Method in brief: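 Steroidogenesis in H295R cells following OECD 456 with minor changes; 48 h exposure. Medium testosterone by HPLC-MS/MS, DMSO as baseline, with MTT viability run in parallel.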

[20] = read-out: Forkhead box O3 (FOXO3), FOXO3 (gene 2309); experiment: LTEA_HepaRG_FOXO3: Life Technologies and Expression Analysis (LTEA) Assay for Forkhead box O3 (FOXO3) using HepaRG (AID 2283459); conditions: mRNA level, 48 h; actives raise or lower the signal
Method in brief: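 Differentiated human HepaRG cells, 48 h post-plating, exposed in duplicate for 48 h in serum-free induction medium; 8-point half-log series from 100 uM in 0.5% DMSO. FOXO3 mRNA by TaqMan qRT-PCR, normalized to ACTB/GAPDH/POLR2A; bidirectional fit versus DMSO.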

Measured: AC50

Chain of Fatty acid synthase (Homo sapiens) (P49327 whole entry, looked up): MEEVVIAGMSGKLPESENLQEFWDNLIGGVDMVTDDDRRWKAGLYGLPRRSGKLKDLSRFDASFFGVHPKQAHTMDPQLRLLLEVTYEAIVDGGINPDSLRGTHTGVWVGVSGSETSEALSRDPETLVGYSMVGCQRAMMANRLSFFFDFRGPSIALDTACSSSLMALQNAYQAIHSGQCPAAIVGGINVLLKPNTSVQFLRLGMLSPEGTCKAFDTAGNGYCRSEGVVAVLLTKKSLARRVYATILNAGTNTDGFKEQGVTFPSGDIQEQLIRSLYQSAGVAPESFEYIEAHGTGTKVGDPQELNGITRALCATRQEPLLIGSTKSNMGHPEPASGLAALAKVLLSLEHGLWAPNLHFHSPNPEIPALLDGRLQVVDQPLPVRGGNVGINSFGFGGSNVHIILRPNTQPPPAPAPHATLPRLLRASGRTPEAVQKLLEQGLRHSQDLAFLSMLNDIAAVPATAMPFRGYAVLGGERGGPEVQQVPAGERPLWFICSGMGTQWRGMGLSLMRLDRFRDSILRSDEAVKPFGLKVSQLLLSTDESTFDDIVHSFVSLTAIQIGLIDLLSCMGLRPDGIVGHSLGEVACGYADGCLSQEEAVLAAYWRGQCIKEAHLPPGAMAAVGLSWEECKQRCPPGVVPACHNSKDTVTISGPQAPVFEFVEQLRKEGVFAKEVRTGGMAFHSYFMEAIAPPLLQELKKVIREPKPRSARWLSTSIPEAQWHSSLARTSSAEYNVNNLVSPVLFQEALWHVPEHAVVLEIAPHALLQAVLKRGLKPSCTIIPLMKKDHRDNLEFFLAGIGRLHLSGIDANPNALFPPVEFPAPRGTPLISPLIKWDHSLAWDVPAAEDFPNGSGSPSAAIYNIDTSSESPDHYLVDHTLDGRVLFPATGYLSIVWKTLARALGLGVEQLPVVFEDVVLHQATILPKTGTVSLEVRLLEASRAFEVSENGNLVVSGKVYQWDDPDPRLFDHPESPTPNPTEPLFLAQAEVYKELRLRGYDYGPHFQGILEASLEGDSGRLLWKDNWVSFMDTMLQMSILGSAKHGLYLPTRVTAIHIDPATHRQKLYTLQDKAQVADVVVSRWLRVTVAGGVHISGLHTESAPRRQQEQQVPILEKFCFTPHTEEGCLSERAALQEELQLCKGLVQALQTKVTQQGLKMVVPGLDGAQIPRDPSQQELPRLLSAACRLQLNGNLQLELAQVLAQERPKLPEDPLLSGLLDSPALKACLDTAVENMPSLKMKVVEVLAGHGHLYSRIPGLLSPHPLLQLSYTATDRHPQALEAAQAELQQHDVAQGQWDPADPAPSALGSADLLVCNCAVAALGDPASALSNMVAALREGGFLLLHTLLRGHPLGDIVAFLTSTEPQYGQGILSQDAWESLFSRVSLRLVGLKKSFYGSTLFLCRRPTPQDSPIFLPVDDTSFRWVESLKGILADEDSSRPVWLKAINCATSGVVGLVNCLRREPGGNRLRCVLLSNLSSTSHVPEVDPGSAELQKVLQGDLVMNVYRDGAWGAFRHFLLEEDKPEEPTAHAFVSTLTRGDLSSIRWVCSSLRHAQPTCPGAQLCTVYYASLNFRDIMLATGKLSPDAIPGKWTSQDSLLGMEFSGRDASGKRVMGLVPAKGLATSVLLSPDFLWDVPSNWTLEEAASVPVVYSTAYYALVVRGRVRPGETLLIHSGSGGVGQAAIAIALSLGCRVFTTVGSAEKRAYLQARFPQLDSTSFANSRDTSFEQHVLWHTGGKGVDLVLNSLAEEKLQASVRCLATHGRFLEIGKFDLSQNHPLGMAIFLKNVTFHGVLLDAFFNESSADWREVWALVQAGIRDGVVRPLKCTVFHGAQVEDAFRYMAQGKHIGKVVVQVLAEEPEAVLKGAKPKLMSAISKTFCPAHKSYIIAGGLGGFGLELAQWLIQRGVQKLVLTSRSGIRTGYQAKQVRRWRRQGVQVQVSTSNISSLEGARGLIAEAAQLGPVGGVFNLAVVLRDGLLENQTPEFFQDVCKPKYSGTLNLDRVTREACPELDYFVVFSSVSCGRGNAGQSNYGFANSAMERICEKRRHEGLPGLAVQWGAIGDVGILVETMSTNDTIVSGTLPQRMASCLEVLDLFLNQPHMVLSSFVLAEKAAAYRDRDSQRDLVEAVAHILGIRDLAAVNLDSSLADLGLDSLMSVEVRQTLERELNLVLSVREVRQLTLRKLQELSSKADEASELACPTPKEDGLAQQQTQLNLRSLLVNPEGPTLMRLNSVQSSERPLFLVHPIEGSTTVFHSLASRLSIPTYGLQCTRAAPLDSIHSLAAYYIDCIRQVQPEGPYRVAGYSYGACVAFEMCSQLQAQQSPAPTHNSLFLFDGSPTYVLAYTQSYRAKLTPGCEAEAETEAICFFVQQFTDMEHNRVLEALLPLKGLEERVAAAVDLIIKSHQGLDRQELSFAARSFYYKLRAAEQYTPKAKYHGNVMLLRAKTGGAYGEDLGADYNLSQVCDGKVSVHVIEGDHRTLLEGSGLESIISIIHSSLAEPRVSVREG
Chain of Broad substrate specificity ATP-binding cassette transporter ABCG2 (Homo sapiens) (Q9UNQ0 whole entry, looked up): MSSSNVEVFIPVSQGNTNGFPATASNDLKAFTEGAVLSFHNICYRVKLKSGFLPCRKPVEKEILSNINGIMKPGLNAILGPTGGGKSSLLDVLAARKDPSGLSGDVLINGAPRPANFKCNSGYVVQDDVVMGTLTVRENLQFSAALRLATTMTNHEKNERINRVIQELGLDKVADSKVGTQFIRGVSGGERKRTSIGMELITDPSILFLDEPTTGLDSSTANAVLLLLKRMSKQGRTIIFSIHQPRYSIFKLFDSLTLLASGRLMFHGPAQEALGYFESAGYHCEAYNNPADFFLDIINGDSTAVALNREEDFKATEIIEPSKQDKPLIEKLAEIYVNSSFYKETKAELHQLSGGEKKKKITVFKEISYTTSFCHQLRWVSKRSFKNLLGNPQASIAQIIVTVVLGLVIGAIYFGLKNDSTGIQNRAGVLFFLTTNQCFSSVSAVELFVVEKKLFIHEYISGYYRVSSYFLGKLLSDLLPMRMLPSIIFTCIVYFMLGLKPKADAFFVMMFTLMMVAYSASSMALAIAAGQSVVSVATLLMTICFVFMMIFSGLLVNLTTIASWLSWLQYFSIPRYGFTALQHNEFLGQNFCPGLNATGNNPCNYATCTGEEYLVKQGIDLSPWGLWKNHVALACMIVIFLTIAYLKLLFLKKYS

CCCOc1ccc(S(=O)(=O)N2CCN(CC)CC2)cc1-c1nc2c(CC)n(Cc3ccccn3)nc2c(=O)[nH]1
active: [1] 50 µM | [7] 59.8 µM | [11] 2.87 µM | [14] 27.7 µM | [15] 5.49 µM | [17] 80.2 µM
not listed: [19] | [20]
inactive: all other assays above

CC(C)C(=O)Nc1ccc([N+](=O)[O-])c(C(F)(F)F)c1
active: [1] 37 µM | [3] 50 µM | [4] 12.4 µM | [5] 62.1 µM | [6] 50 µM | [7] 11.3 µM | [8] 50 µM | [9] 50 µM | [10] 67.9 µM | [14] 25.3 µM | [15] 34.3 µM | [17] 17.6 µM | [18] 72.4 µM
inactive: [2] | [11] | [12] | [13] | [16]

CCN(CC)C(=S)SSC(=S)N(CC)CC
active: [7] 51 µM
not listed: [13]
inactive: all other assays above

From PubChem BioAssay (EPA / NIEHS)
